From PubChem BioAssay AID1053126 (Broad Institute, 2014)
Measured potencies and affinities stand elsewhere. The source made the active and inactive calls.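 The calls were made as follows: active = cell killing with a fitted half-effect concentration at or below twice the top valid dose; inconclusive = flat curve with 30 to 70 percent drop, or poor fit; inactive = the rest.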

Assay: HEK293T cell cytotoxicity, dose response, cytotoxicity control, ATP luminescence, cherry-pick, set 6 (AID 1053126);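 also: 0% = neutral control wells and -100% = mitoxantrone 10 µM positive control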
Conditions: HEK293T viability, CellTiter-Glo ATP luminescence, 72 h; series mostly up to 26 µM; activity change, negative = cytotoxicity: at the top concentration

SMILES	activity change, negative = cytotoxicity
CCN(CC)CCN1C2=C(C(=O)CC(C)(C)C2)C(c2cccc(F)c2)C2=C1CC(C)(C)CC2=O	-0.832% (inactive)
N#C/C(=C\c1ccco1)C(=O)Nc1cccc2ncccc12	6.1% (inactive)
O=C(O)c1ccc(-c2ccc(/C=C3\NC(=O)N(Cc4ccc(Cl)cc4)C3=O)o2)cc1	-3.02% (inactive)
N#CC1=C(N)OC2=C(C(=O)CCC2)C1c1cc2c(cc1Br)OCO2 (configuration not stated)	-8% (inactive)
O=C(NNc1c2ccccc2nc2ccccc12)c1ccc(O)cc1	-17.1% (inactive)
Cc1cccn2c(=O)c3cc(C#N)c(=NC(=O)c4cccs4)n(CC(C)C)c3nc12	-4.41% (inactive)
CCOCCCNc1c(CC)c(C)c(C#N)c2nc3ccccc3n12	-2.89% (inactive)
Cc1cc(C)nc(SCC(=O)Nc2ccc(S(=O)(=O)Nc3onc(C)c3C)cc2)n1	-1.79% (inactive)
CC(=O)c1cccc(-c2ccnc3c2CC(C(=O)NCc2ccc(F)c(F)c2)O3)c1 (configuration not stated)	-11.2% (inactive)
CCCn1c(=N)c(S(=O)(=O)c2ccccc2)cc2c(=O)n3ccccc3nc21	-5.16% (inactive)
CCCCn1nc(NC(=O)c2cccs2)c2cc3cc(OC)ccc3nc21	-8% [at 12 µM] (inactive)
COc1cc(C(=O)NCCCNc2nc3c(C)cc(C)cc3cc2C#N)cc(OC)c1OC	7.6% (inactive)
O=C(/C=C/c1ccccc1)C1=C(O)C(=O)N(CCO)C1c1ccc2c(c1)OCO2 (configuration not stated)	-12.3% (inactive)
Cc1cc(-n2c(=O)c(C#N)cc3c(=O)n4cccc(C)c4nc32)no1	-18.1% (inactive)
COCc1cc(C)nc(SCC(=O)Oc2ccc(Cl)cc2)c1C#N	-8.93% (inactive)
NC(=O)c1c(NC(=O)Cc2ccccc2)sc2c1CCN(Cc1ccccc1)C2	-10.5% (inactive)
CC1CCCCN1Cc1c(O)ccc2c(=O)c(-c3nc4ccccc4s3)coc12 (configuration not stated)	-6.86% (inactive)
COCCN1C=C(C(=O)OC)C(c2ccc(Cl)cc2)C(C(=O)OC)=C1	-13.6% (inactive)
COCCNC(=O)c1cc2c(=O)n3cccc(C)c3nc2n(Cc2ccncc2)c1=N	-15.1% (inactive)

SMILES	activity change, negative = cytotoxicity
CCc1ccccc1S(=O)(=O)Cc1ccc(C(=O)N2CCN(c3ccccc3OC)CC2)o1	-6.49% (inactive)
Fc1ccc(-c2nc3ccccn3c2NCc2ccc3c(c2)OCO3)cc1	-10.2% (inactive)
Nc1ccc2nc(-c3ccccc3)cnc2c1	-5.63% (inactive)
O=C(O)[C@@H]1CCCN1S(=O)(=O)c1cccc(S(=O)(=O)N2CCC[C@H]2C(=O)O)c1	-7.09% (inactive)
Cc1oc(/N=C/c2ccc(O)cc2O)c(C#N)c1C	-8.77% (inactive)
CC(=O)NNc1cc(N2CCOCC2)nc(N2CCOCC2)n1	-6.77% (inactive)
Cc1ccc2c(c1)N(C(=O)CCC(=O)NCCCN1CCOCC1)CC(C)O2 (configuration not stated)	-8.52% (inactive)
COc1ccccc1N1CCN(C2CCC(C)CC2)CC1 (configuration not stated)	-4.57% (inactive)
O=c1c2ccccc2n(CC(O)CN2CCCCC2)c2ccccc12 (configuration not stated)	-7.07% (inactive)
Cc1ccc2nc3c(cc(C(=O)NCc4ccccc4)c(=N)n3CCCn3ccnc3)c(=O)n2c1	-6.07% (inactive)
O=C(O)c1cccc(NC(=O)c2cn(-c3ccccc3)nc2-c2cccc(Br)c2)c1	-12.8% (inactive)
N#C/C(=C\c1ccc(N2CCOCC2)o1)C(=O)NCCc1ccccc1	-16.7% (inactive)
Cc1ccc(O)c(NC(=S)NC(=O)COc2ccc(Br)cc2)c1	17.8% (inactive)
Cc1cccn2c(=O)c(/C=C(\C#N)C(=O)NC3CCS(=O)(=O)C3)c(N3CCC(C(N)=O)CC3)nc12 (configuration not stated)	-17% (inactive)
CCN(CC)CCNC(=O)c1sc2nc(-c3ccccc3)cn2c1C	10.8% (inactive)
Nn1c(SCC(=O)N2CCCC2)nnc1-c1cccs1	-3.98% (inactive)
O=C(NNc1cc(N2CCCC2)nc(N2CCCC2)n1)c1ccc([N+](=O)[O-])cc1	-11.6% (inactive)
Cc1c2c(n3c(nc4ccccc43)c1C#N)N(CCN1CCOCC1)CC2	-6.36% (inactive)
